GLP-1R agonist: GLP-1 receptor (human) agonism; P43220; Potency, µM (doses to about 45.6 µM), for the others: at the top dose activation, usual class: activators; HEK293 GLP-1R CRE-luciferase, luminescence, 4-6 h; cells express a hypersensitive GLP-1R form; AID 624172; 380,000 tested, 0.007% active; further: potency means the concentration at half of the fitted maximal effect; % of control where 0% means no effect
Target sequence (P43220 whole entry, looked up): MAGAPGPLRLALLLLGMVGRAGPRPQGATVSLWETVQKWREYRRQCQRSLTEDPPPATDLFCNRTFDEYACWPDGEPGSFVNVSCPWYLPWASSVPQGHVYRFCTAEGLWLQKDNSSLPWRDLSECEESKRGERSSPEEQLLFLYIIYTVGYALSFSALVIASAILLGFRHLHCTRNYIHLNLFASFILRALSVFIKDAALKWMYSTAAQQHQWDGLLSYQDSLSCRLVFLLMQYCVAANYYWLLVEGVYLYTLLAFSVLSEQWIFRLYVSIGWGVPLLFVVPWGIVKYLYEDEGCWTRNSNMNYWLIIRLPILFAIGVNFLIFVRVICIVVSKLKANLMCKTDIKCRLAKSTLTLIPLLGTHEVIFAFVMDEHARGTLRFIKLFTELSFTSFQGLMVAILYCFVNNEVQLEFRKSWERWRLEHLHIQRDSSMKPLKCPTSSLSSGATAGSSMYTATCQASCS
PTHR1 ag: activates the human parathyroid hormone receptor PTHR1; AID 743266; HEK293 GP2 PTHR1 cells, GloSensor cAMP luminescence, 1 h; 410,000 tested, 0.075% active; Potency, µM (titrated, usually from 115 µM), inactives show top-dose activation, actives largely listed as activators; Q03431; further: potency means the concentration at half of the fitted maximal effect; nearly all actives have a fitted effect of over 55% in size
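HEK-293-derived GP2 cells expressing PTHR1 and a GloSensor cAMP reporter, 3,000/well, plated overnight, given luciferin plus IBMX (each 0.5 mM as added) for 1 h at 37 °C, then compound for 1 h at 37 °C. Luminescence was read after 15 min at room temperature.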
HEK293 tox: cytotoxicity in counter-screen for GLP-1R inverse agonists. HEK293 cAMP-luciferase reporter cells, luminescence, 24 h. Potency, µM (doses to about 38.3 µM), inactives show top-dose activity change, negative = inhibition, most hits filed as inhibitors. 410,000 tested, 0.13% active. AID 624418;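 further: loss of luciferase light is scored as toxicity; potency means the concentration at half of the fitted maximal effect; on the % scale 0 is the no-effect control and ±100 the full control effect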
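Compound-treated cells are incubated 24 hr at 37 deg C under 5% CO2 after a 12 hour attachment period, then luciferase detection reagent is added and luminescence is measured following 12 min at room temperature; lowered signal indicates toxicity.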
GLP1R inv ag: GLP-1 receptor (human) inverse agonism. P43220. HEK293 GLP-1R CRE-luciferase, luminescence, 24 h; GLP-1R form is constitutively active. Potency, µM (titrated, usually from 38.3 µM), for inactives: top-dose activity change, negative = inhibition, usual class: inhibitors. 410,000 tested, 1.6% active; further: potency means the concentration at half of the fitted maximal effect; on the % scale 0 is the no-effect control and ±100 the full control effect; nearly all actives have a fitted effect of over 55% in size
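Assay principle: reduced luminescence from a cAMP-responsive reporter in HEK293 cells co-expressing a constitutively active GLP-1R. Conditions: 24 hr compound incubation, 37 deg C, 5% CO2.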
TSHR antagonist: blocks TSH signaling through the human TSH receptor; P16473; TSHR-expressing cells, TSH-stimulated cAMP HTRF, 2 h; stronger effect = lower value; activity change, negative = inhibition, % at 11.5 µM; 330,000 tested, 0.2% active;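 active means activity change below a set negative limit, meaning inhibition stronger than a set level, cut at about -70% in these data; inconclusive means activity change between two set negative limits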; further: on the % scale 0 is the no-effect control and ±100 the full control effect
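Antagonism was scored as loss of TSH-driven cAMP in TSHR cells, stimulated with 4nM TSH (EC80) for 2 hours at 37 deg C and detected by homogeneous HTRF competition immunoassay.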
The depositor's hits bear a star; i = inactive; ? = inconclusive; . = no result shown; ! = a repeat was not active; [ ] = remark or other dose. The list is not random: actives were taken first. Their share in the collection is about 1.8%. Unless noted, the call rests on the fitted dose curve; in most records, active means well fitted curve in the direction sought with a large enough effect; inconclusive means small, poorly fitted or top-dose-only effect, or another doubt; inactive means no such curve, though single readings can be large; an effect the other way counts as inactive or inconclusive.

SMILES | GLP-1R agonist | PTHR1 ag | HEK293 tox | GLP1R inv ag | TSHR antagonist
COC(=O)c1cccc(NC(=O)Nc2ccc(Cl)c(Cl)c2)c1 | -17% | -37% | -28% | ? | -36
COc1ccc(C(=O)NCC2(c3ccccc3)CCCC2)c(OC)c1 | ? | -6% | 4% | 3.2µM* | 2
Cc1ccc(-c2cc(C(F)(F)F)nc(SCC(=O)c3cccc([N+](=O)[O-])c3)n2)cc1 | -3% | -15% | 62% | 5.6µM* | -14
Cc1cc(C)nc(N/N=C/c2sccc2C)n1 | 6% | i | -4% | -2% | 1
COC(=O)c1ccc(NC(=O)CCNS(=O)(=O)c2cccc3nsnc23)cc1 | 0% | i | -1% | 0% | .
COc1ccc(-c2ccc(NC(=O)c3ccco3)cc2)nn1 | -1% | -22% | 17% | 7.1µM* | 3
COC(=O)c1ccccc1NC(=O)Nc1ccc(C(=O)N2CCCC2)cc1 | -10% | -9%[57.5 µM] | -12% | ? | -1
CCCSS/C(CCO)=C(/C)N(C=O)Cc1cnc(C)nc1N | -3% | . | . | . | .
CCc1nc2c(OCc3ccccc3C)cccn2c1N(C)C(=O)CC(C)C | -1% | -31% | -3% | ? | .
O=[N+]([O-])c1ccc(N/N=C2\CC3CC=CC23)cc1 (centres undefined) | 11% | -94% | ? | 1.3µM* | -13
N#CC(=C1NC(=O)c2ccccc21)c1nc2ccccc2n1CCO | 13% | i | -25% | 10µM* | .
Cc1ccccc1CNC(=O)c1oc2c(c1C)-c1nn(Cc3ccc(Cl)cc3)cc1CC2 | . | -30% | 1% | 10µM* | .
CCOC(=O)c1[nH]c(C)c(CCC(=O)Nc2ccc(C(C)=O)cc2)c1C | . | i | 3% | 0% | .
O=C(c1cc2sccc2n1Cc1ccccc1)N1CCCc2ccccc21 | 0% | i | -3% | 10µM* | 13
O=C(NCCCN1CCOCC1)c1ccc2c(=O)n(Cc3ccc(Cl)cc3)c(=S)[nH]c2c1 | 0% | i | 16% | 2µM* | -1
CC(C)c1nc2ccc(C(=O)NCCCN3CCN(c4cccc(Cl)c4)CC3)cc2o1 | . | i | -17% | 10µM* | .
Oc1ccccc1N=N/C(=N/Nc1ccccc1O)c1ccccc1 | 0% | i | -16% | -2% | 4
Cc1ccc(/C=C/c2nc3ccccc3c(=O)[nH]2)cc1 | 0% | -79% | 4% | ? | -8
C#CCOc1ccc(-c2nnc(Nc3cccc(C)c3)c3ccccc23)cc1 | . | -22% | 14% | ? | .
COc1cn(CC(=O)Nc2ccc(F)cc2)c(CN2CCCCC2)cc1=O | . | -35% | 4% | 0% | .
COc1ccc(CNn2c(-c3cccs3)nc3ccccc3c2=O)cc1OC | 9% | -19% | 0% | 10µM* | -18
CCOC(=O)c1cnc(-n2nc(C)cc2C)nc1NCCO | -4% | 20%[57.5 µM] | -3% | -3% | 3
Cc1cc(C(=O)CSc2nc(N)cc(N)n2)c(C)n1CCc1ccc(F)cc1 | 2% | -26%[57.5 µM] | -25% | 5.6µM* | -2
CC(=O)c1cn(CC(=O)NCc2ccc3c(c2)OCO3)c2ccccc12 | 0% | -84%[57.5 µM] | -11% | -3% | -6
CC(C)(C)c1ccc(C(=O)Nc2nnc(SCC(=O)NCC3CCCO3)s2)cc1 (centres undefined) | -1% | -30% | -14% | ? | -3
SMILES | GLP-1R agonist | PTHR1 ag | HEK293 tox | GLP1R inv ag | TSHR antagonist
COc1ccccc1N1CCN(C(=O)CCC(=O)N2CCN(c3ccc(F)cc3)CC2)CC1 | -7% | -27% | 3% | -5% | -124*
COc1ccc(CN2C(=O)C(C)N(C(=O)c3c(F)cccc3F)c3ccccc32)cc1 (centres undefined) | 3% | -30% | 5% | ? | 0
Cc1cc2c(n1-c1ccc(C(=O)NCC(C)c3ccccc3)cc1)CCCC2 (centres undefined) | . | i | -14% | 2% | .
Cc1ccc(C)c(N(CC(=O)Nc2cc(Cl)ccc2Oc2ccccc2)S(C)(=O)=O)c1 | -8% | -18%[57.5 µM] | -2% | 5µM* | -5
Cc1ccc(CCNC(=O)c2ccc(Cn3c(=O)c4cccn4c4cccnc43)cc2)cc1 | . | -8% | -4% | 19% | .
COc1ccc(CNC(=O)c2ccc3c(c2)N(Cc2ccccc2F)C(=O)c2ccccc2S3=O)cc1 (centres undefined) | -1% | -32% | 4% | -16% | .
CC1=NN(C(=O)COc2ccc(C)c(C)c2)C(O)(c2ccc(Cl)cc2)C1 (centres undefined) | 7% | -36% | -13% | 13µM* | -3
COc1cc(C)cc2oc(=O)c(CC(=O)N3CCN(C(=O)C4COc5ccccc5O4)CC3)c(C)c12 (centres undefined) | -6% | -16% | -16% | 10µM* | -9
CC1(c2ccc(OC(F)F)cc2)NC(=O)N(CC(=O)Nc2ccc(OC(F)F)cc2)C1=O (centres undefined) | 2% | -19% | 5% | 10µM* | -4
CCOC(=O)C(C)/C(C)=N\Nc1ccc([N+](=O)[O-])cc1[N+](=O)[O-] (centres undefined) | 14% | -15% | -15% | 16% | -14
CCN(CC)S(=O)(=O)c1ccc2c(c1)N(CC(=O)N1CCN(c3cccc(C)c3C)CC1)C(=O)CO2 | . | i | -15% | ? | .
COc1ccc(Nc2nnc(SCC(=O)/C=C3/N(C)c4ccccc4C3(C)C)s2)cc1 | -2% | -35% | -23% | 11µM* | -14
CC(C)(C)c1cc(NC(=O)C2(C)CCN2C(=O)c2ccccc2CCc2ccccc2)no1 (centres undefined) | 0% | -48% | 5% | 8.9µM* | .
CCCCn1c(O)c(/C=C2\C=NN=C2c2ccccc2)sc1=S | -9% | i | 8% | 0% | -3
C=C(C)COc1ccc(-c2nc(N)nc(C(F)(F)F)c2-c2ccc(OC)cc2)c(O)c1 | 7% | -2% | -3% | ? | -2
CNCCc1cnc(CCC(c2ccccc2)c2ccccc2)[nH]1 | . | . | . | . | -5
COc1cccc(/C=N/Nc2nnc(C)n2N)c1O | 2% | i | ? | 10µM* | 11
CCN(CC)S(=O)(=O)c1ccc2oc(SCc3ccc(F)cc3)nc2c1 | 7% | -22%[57.5 µM] | -1% | 11µM* | -33
CC(C)(C)OC(=O)NCCCCCNC(=O)c1nc[nH]c1C(=O)NCC(=O)OCc1ccccc1 | -13% | -24% | -42% | 11µM* | -11
CCc1nc2ccc(C(=O)NCCc3ccc(SC)cc3)cc2nc1CC | . | -11% | -4% | 35% | .
COc1ccc(C(c2nnnn2C2CCCC2)N2CCC(C)CC2)c(OC)c1 (centres undefined) | 6% | -29% | -7% | 10µM* | -6
